Hit rate of the full screen: of about 310,000 compounds, about 14,000 (4.5%) showed an effect of 50% or more. The effect is printed as a negative number. Shown is part of a subset that was picked to be rich in strong results.
molecular target: human ether-à-go-go-related gene (hERG) potassium channel (human, UniProt Q12809); experiment: primary screen, population patch clamp on CHO cells stably expressing hERG; higher = less effect of the substance
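Further: peak tail current of the secondary pulse compared with the same well before compound.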

Chain of human ether-à-go-go-related gene (hERG) potassium channel (Q12809 whole entry, looked up): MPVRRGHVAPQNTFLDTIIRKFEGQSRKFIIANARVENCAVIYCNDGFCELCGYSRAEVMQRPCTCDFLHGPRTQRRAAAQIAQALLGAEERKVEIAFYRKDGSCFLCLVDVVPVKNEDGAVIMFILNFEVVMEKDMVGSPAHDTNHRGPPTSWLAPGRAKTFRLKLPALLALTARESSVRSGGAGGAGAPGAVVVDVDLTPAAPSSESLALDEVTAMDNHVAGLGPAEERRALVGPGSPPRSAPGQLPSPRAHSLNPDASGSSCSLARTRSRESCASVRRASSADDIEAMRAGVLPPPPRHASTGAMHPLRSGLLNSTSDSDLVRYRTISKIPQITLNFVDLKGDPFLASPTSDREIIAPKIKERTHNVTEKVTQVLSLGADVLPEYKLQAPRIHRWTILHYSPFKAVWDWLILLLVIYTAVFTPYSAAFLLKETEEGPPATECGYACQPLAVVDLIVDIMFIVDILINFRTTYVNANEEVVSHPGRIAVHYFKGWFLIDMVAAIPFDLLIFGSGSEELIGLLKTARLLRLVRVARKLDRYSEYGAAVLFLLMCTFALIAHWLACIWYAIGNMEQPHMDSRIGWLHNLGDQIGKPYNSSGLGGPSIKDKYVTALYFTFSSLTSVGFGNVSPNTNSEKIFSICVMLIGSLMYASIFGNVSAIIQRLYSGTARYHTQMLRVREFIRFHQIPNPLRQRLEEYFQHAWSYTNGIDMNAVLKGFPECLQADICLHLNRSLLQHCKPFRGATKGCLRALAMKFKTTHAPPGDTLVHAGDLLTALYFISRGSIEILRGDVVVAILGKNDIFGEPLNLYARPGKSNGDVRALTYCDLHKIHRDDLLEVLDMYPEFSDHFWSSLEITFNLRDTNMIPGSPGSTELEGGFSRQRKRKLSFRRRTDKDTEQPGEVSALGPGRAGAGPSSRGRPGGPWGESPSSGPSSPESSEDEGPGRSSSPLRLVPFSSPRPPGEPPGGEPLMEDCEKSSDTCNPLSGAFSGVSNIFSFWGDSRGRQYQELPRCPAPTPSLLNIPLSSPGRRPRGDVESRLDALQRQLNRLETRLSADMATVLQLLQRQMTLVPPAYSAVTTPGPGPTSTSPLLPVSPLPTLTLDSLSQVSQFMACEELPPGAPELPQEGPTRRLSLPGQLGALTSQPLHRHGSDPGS

Row | SMILES | hERG current change (%, negative = inhibition) at 10uM
1 | O=C(CSc1nnnn1C1CCCCC1)Nc1cccc(NC(=O)c2ccco2)c1 | -27.8%
2 | O=c1c(-c2ccc(Br)cc2)coc2c(CN3CCOCC3)c(O)ccc12 | -20.7%
3 | COc1cc(OC)c(OC)cc1/C=C(\C#N)C(=O)NCc1cccs1 | 20.6%
4 | COc1ccc(C(CNC(=O)c2cccc(S(=O)(=O)Nc3ccccc3OC)c2)N2CCCC2)cc1 (centres unmarked) | -56.6%
5 | COCCNC(=S)N(Cc1cccnc1)Cc1ccc(OC)c(OC)c1.O=C(O)C(=O)O | 9.52%
6 | CCN(CC)S(=O)(=O)c1ccc(C)c(NC(=S)NNC(=O)C2CC2)c1 | 11.1%
7 | COc1ccc(-c2cn(Cc3ccc(C(N)=O)cc3)c(-c3ccncc3)n2)cc1 | -60.1%
8 | O=C(OCC1OC(n2cc(Br)c(=O)[nH]c2=O)C(Br)C1O)c1ccccc1 (centres unmarked) | 8.3%
9 | Cc1cc(C)n(Cc2ccc(Cl)cc2Cl)c(=O)c1S(=O)(=O)c1ccccc1 | 14.7%
10 | CC(O)CNc1nc2c(c(=O)n(Cc3ccc(Br)cc3)c(=O)n2C)n1C (centres unmarked) | -12.6%
11 | Cc1cc(OC(C)C(=O)NNC(=O)Nc2ccc(F)cc2F)cc(C)c1Cl (centres unmarked) | 22.3%
12 | CCCCOC(=O)C(C#N)c1nc2ccccc2nc1N1CCOCC1 (centres unmarked) | -12.8%
13 | O=C(Nc1ccc(Oc2ccccc2)nc1)C1CCCCN1Cc1ccc(O)cc1 (centres unmarked) | -25.2%
14 | Cc1ccc(S(=O)(=O)N(C)CCCC(=O)Nc2ccncc2)cc1 | -63%
15 | O=C(COC(=O)c1c2c(nc3ccccc13)CCCC2)Nc1ccc2c(c1)OCO2 | 3.1%
16 | COc1ccc(C(=O)NCc2nnc(SCC(=O)N3CCOCC3)o2)cc1OC | 13.7%
17 | c1ccc(CN2CCN(Cc3ccc4c(c3)OCCO4)CC2)cc1 | -10.6%
18 | Cc1ccccc1-n1c(-c2ccoc2)nc2ccccc2c1=O | 6.09%
19 | O=C(c1ccc(COc2ccc3c(c2)CCC3)o1)N1CCN(c2ccccc2)CC1 | 15.5%
20 | Cc1cc(N2CCN(S(=O)(=O)c3ccc4ccccc4c3)CC2)n2ncnc2n1 | -77.7%
21 | COc1cc(/C=C(\C#N)C(=O)NCc2cccs2)ccc1O | -0.725%
22 | CCN(CC)CCN(C(=O)C1=COCCO1)c1nc2c(OC)ccc(OC)c2s1.Cl | -78.3%
23 | Cc1oc(-c2ccc(Cl)cc2)nc1CN1CCC(C(=O)NCc2cccnc2)CC1 | -65.9%

Row | SMILES | hERG current change (%, negative = inhibition) at 10uM
24 | CN1CCN(C(=O)c2ccc(Cl)cc2)CC1 | 8.8%
25 | CCOC(=O)[C@H]1CCC[C@@H](NS(=O)(=O)c2ccc(NC(C)=O)cc2)C1 | 14.1%
26 | O=C(CN1CCCCC1)Nc1c2c(nc3ccccc13)N(c1ccccc1)CC2.O=C(O)C(=O)O | 3.12%
27 | CC(=O)Nc1ccc(S(=O)(=O)N2CCN(Cc3cccs3)CC2)cc1.O=C(O)C(=O)O | -7.69%
28 | OCC1(Cc2ccccc2)CCN(Cc2ccccn2)CC1 | -9.51%
29 | COc1ccc(-c2nc(NC(=O)CCNC(=O)c3ccco3)sc2C)cc1 | -11.1%
30 | Cc1ccccc1CN1C(=O)c2ccccc2Sc2ccc(C(=O)NCCN3CCOCC3)cc21 | -69.6%
31 | Cc1cccn2c(=O)c3cc(S(=O)(=O)c4ccc(Br)cc4)c(=N)n(C4CCCCC4)c3nc12 | 18.6%
32 | CCCCC(=O)Nc1ccc(N2CCN(C(=O)c3ccco3)CC2)cc1 | -18.1%
33 | CN(CC(=O)NCCN1CCN(Cc2ccccc2)CC1)S(=O)(=O)c1cccc2nsnc12 | -25.4%
34 | CCC1CCc2sc(C(=O)N(C)CC(=O)Nc3ccc(OC)cc3)cc2C1 (centres unmarked) | -18.2%
35 | Cc1cc(Cl)ccc1OC(C)C(=O)OCC(=O)Nc1ccc2[nH]c(=O)[nH]c2c1 (centres unmarked) | -3.04%
36 | CCn1nnc(-c2ccccc2NC(=O)C(F)(F)F)n1 | -9.9%
37 | CCCCCn1c(N)c(C(=O)NCCN2CCOCC2)c2nc3ccccc3nc21 | -17.1%
38 | CCN1CCN(c2nc(-c3ccccc3)c3ccccc3n2)CC1 | -71.2%
39 | Cc1nnc2ccc(-c3cccc(NC(=O)c4ccc(Br)o4)c3)nn12 | -75.8%
40 | OCC(Br)CBr (centres unmarked) | 23%
41 | CCCN(CC(=O)Nc1ccccc1C)C(=O)c1ccc(C)c(S(=O)(=O)N2CCCCC2)c1 | -11.3%
42 | CCOC(=O)c1c(NC(=S)Nc2ccccc2)sc2c1CCCCC2 | 17.3%
43 | COCCCNC(=O)Cn1ccc(N)nc1=O | 11.4%
44 | COc1ccc(CN(CC(=O)NCc2ccccc2)C(=O)c2csnn2)cc1 | -26.6%
45 | COc1ccccc1/C=C/C(=O)NC1CC2CCC1C2 (centres unmarked) | -3.53%
46 | Cc1ccc(C)c(N2N=C(C(=O)Nc3ccccc3N3CCCC3)CCC2=O)c1 | 3.97%

Row | SMILES | hERG current change (%, negative = inhibition) at 10uM
47 | COc1ccc(CCn2c(-c3ccccc3)nc3c(c(=O)c4ccccc4n3C)c2=O)cc1 | 11.3%
48 | COc1ccc2c(CC(=O)OCC(=O)NC(N)=O)coc2c1 | 0.524%
49 | CC1CCC(N2CCN(C(=O)COc3ccccc3)CC2)CC1.O=C(O)C(=O)O (centres unmarked) | -31.4%
50 | O=C(Nc1ccc(F)cc1)Nc1ccc2ccccc2n1 | 14.2%
51 | COc1ccc(-c2nc(NC(C)=O)sc2-c2ccccc2)cc1 | 34.7%
52 | O=[N+]([O-])c1cccnc1N1CCC(c2cc(-c3cccc(C(F)(F)F)c3)n[nH]2)CC1 | -13.7%
53 | O=C(NCCc1c[nH]c2ccccc12)c1ccccc1 | 4.79%
54 | C=Cc1ccc2c(c1)OCCOCCOCCOCCOCCO2 | -71.2%
55 | OCC1(Cc2ccccc2F)CCCN(Cc2c(F)ccc(F)c2F)C1 (centres unmarked) | -55.5%
56 | O=C(NN=C1CCCCC1)Nc1ccccc1Cl | 3.82%
57 | CCC(=O)Nc1ccc2c(c1)nc(CCN1CCN(C)CC1)n2C | 29.3%
58 | CCN(CC)C(=O)C1CCCN(Cc2ccc3ccccc3c2)C1 (centres unmarked) | -19%
59 | COc1ccc(NC(=O)c2ccc([N+](=O)[O-])o2)cc1 | 11.1%
60 | CC(/C=N/NC(=O)c1ccncc1)=C\c1ccccc1 | 9.78%
61 | CC1Cc2ccccc2N1c1ncnc2nc[nH]c12 (centres unmarked) | -6.58%
62 | CCc1nnc(NC(=O)CSc2nnc(-c3ccco3)n2CCOC)s1 | 9.29%
63 | CCCCc1cc(=O)oc2c(CN3CCCC3)c(O)c(Cl)cc12 | -20.9%
64 | O=C(NCCN1CCCC1)C1(S(=O)(=O)c2ccc(Cl)cc2)CC1 | 11.7%
65 | COc1ccc(CN(C)CC(=O)NC(C)c2ccccc2)c(OC)c1 (centres unmarked) | -13.8%
66 | CCOC(=O)C1(CCOc2ccccc2)CCN(Cc2cc(OC)c(O)cc2Cl)CC1 | -69.2%
67 | C/C(=N\NC(=O)C1CCCN(S(=O)(=O)c2ccccc2)C1)c1ccccn1 (centres unmarked) | -20.8%
68 | CS(=O)(=O)N(CC(=O)NCCSCc1cccc(Cl)c1)c1ccccc1F | -20.2%
69 | CCOC(=O)C1CCCN(C2=NC(=O)/C(=C/c3ccc(OC)cc3)S2)C1 (centres unmarked) | -20.1%

Row | SMILES | hERG current change (%, negative = inhibition) at 10uM
70 | CC(=O)c1cc(CN2CCN(Cc3ccc(C)cc3)C(CCO)C2)cs1 (centres unmarked) | -55%
71 | COC(=O)CSc1nc2cc(C)cc(C)c2cc1C#N | 14.5%
72 | Cc1ccc(CS(=O)Cc2ccc(C(=O)NC3CCCCCC3)o2)cc1 (centres unmarked) | 8.98%
73 | Cc1cccc(NC(=O)CN2CCN(C(=O)c3cccc(-n4cnnn4)c3)CC2)c1C | -41.5%
74 | O=C(NCc1nnc2c3ccccc3c(-c3ccccc3)nn12)c1ccc(Cl)cc1 | -52.4%
75 | COc1ccc(C2C(C#N)=C(C)NC3=C2S(=O)(=O)c2ccccc23)cc1 (centres unmarked) | -38.6%
76 | COCCCN(CC(=O)O)S(=O)(=O)c1cccc(Cl)c1 | 16.3%
77 | CSc1cccc(CN2CCCC(CNC(=O)c3ccc(F)cc3)C2)c1 (centres unmarked) | -74.1%
78 | COC(=O)Cc1ccc(NC(=S)N2CCN(CCO)CC2)cc1 | 3.63%
79 | COCCOCC(O)CN1CCN(c2ccccc2)CC1.O=C(O)C(=O)O (centres unmarked) | -3.37%
80 | Clc1ccccc1-c1nnc2n1-c1ccccc1SC2 | -3.67%
81 | OC1(c2ccc(Cl)cc2)CCN(Cc2c[nH]c3ccccc23)CC1 | -63.7%
82 | CCOC(=O)N1CCC(=NNc2ccc(S(N)(=O)=O)cc2[N+](=O)[O-])CC1 | -11.8%
83 | Cc1cc(C(=O)NNC(=O)c2ccc(Cl)cc2)c2ccccc2n1 | 0.225%
84 | Cc1nn(C)cc1C1C(C#N)=C(N)N(c2ccc(F)c([N+](=O)[O-])c2)C2=C1C(=O)CCC2 (centres unmarked) | 11%
85 | O=C(N/N=C/c1cc([N+](=O)[O-])ccc1Cl)c1cc(-c2ccccc2)nc2ccccc12 | 7.64%
86 | Nc1cccc2c1C(=O)N(CCOc1ccccc1F)C2=O | 20.2%
87 | Cc1ccc(OCc2nnc(SCc3ccc(C#N)cc3)n2-c2ccc(C)cc2)cc1 | -29.6%
88 | CCOc1ccccc1CNC(=O)CCNS(=O)(=O)c1ccc2[nH]c(=O)oc2c1 | -2.89%
89 | Cc1ccc(N(C(=O)c2snc(C(N)=O)c2N)C(C(=O)NCC2CCCO2)c2ccc(C)o2)c(C)c1 (centres unmarked) | -40.9%

— PMC4336329 (PLoS ONE, 2015)
